BoNT-F LC inh = BoNT/F light chain protease inhibitors, primary screen, biochemical, flow cytometry, MLPCN library; Botulinum neurotoxin type F light chain protease (Clostridium botulinum); inhibition, % at 10 µM; 360,000 tested, 0.22% active; Multiplex microsphere protease cleavage assay; in the data active = inhibition above about 35%, passing the limit was not always enough; inconclusive = no clear call, values can overlap the other calls
Anthrax LF prot = Bacillus anthracis LF protease inhibitors, primary screen, biochemical, multiplex microsphere, MLPCN library. multiplex microsphere protease cleavage assay. 360,000 tested, 0.12% active. Lethal factor (Bacillus anthracis), P15917. inhibition, % at 10 µM
PfHsp40 yeast = rescue of yeast from PfHsp40 toxicity, primary screen, S. cerevisiae, ATP luminescence | S. cerevisiae expressing PfHsp40, growth rescue | growth rescue, % at 12.5 µM | 340,000 tested, 0.68% active; in the data active = growth rescue above about 28%, passing the limit was not always enough; inconclusive = no clear call, values can overlap the other calls;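 note: yeast W303a lacking pdr1 and pdr3 grown in galactose medium; growth measured after three days at 30 °C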
MazEF act = activators of E. coli MazEF toxin-antitoxin RNase, primary screen, biochemical, fluorescence, uHTS. 350,000 tested, 0.32% active. AID 504720, 2011. Endoribonuclease toxin MazF (Escherichia coli (strain K12)), P0AE70. activation, % at 20 µM. FAM/BHQ RNA-DNA oligo cleavage fluorescence, 5 h; in the data active = activation above about 50%
Target sequence (P0AE70 whole entry, looked up): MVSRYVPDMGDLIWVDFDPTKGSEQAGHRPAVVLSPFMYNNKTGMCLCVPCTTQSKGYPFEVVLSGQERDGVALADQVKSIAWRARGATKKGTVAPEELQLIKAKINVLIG
BoNT-A LC inh2 = BoNT/A light chain protease inhibitors, primary screen, biochemical, flow cytometry, MLPCN library. Botulinum neurotoxin type A light chain protease (Clostridium botulinum A str. ATCC 3502). multiplex microsphere protease substrate cleavage. inhibition, % at 10 µM. 360,000 tested, 0.17% active. AID 588499, 2011
Bead autofluor = counter-screen for toxin protease inhibitors: compound fluorescence | compound autofluorescence counterscreen, microsphere flow cytometry; hits give high values | 360,000 tested, 3.1% active | AID 624483 | fluorescence intensity (test concentration not listed); in the data active = fluorescence intensity above about 16000; inconclusive = no clear call, values can overlap the other calls
Hits are given with their value; i = inactive; ? = inconclusive; nt = no result given. Most compounds without a hit are left out; they make up all but 4.3% or so of the library. Cut-off read from the data, not from the text of the source, unless noted: active = inhibition above about 30%; inconclusive = no clear call, values can overlap the other calls; inactive = below that.

SMILES | BoNT-F LC inh | Anthrax LF prot | PfHsp40 yeast | MazEF act | BoNT-A LC inh2 | Bead autofluor
COc1cc(CNC2CCCCCC2)cc(OC)c1OC | i | i | i | i | i | 22719
O=C(NCc1ccc2c(c1)OCO2)C(=O)Nc1cc2c3c(c1)CC(=O)N3CCC2 | i | i | i | i | i | i
C=C(C)c1cccc(C(C)(C)NC(=O)N2CCN(C(=O)OCC)CC2)c1 | i | i | nt | i | i | i
CC1(C)CC(=O)CC(=O)/C1=N\Nc1c(Cl)cc(Cl)cc1Cl | i | i | i | i | i | i
O=C1C2C3C=CC(CC3)C2C(=O)N1c1ccc(Cl)cc1 (stereo unspecified) | nt | nt | i | i | nt | nt
COc1ccc(N2CS(=O)(=O)/C(=C/N(C)C)C2=O)cc1 | i | i | i | i | i | 20727
Nc1ccc(-c2c3ccc(=O)cc-3oc3cc(O)ccc23)cc1C(=O)O | ? | 128 | i | nt | i | i
COc1ccc(CNC(=O)C2CC(c3cccc(OC)c3)=NO2)cc1 (stereo unspecified) | i | i | i | i | i | 19613
CCOC(=O)C(C)Sc1nnc2n1C(C)(C)Cc1ccccc1-2 (stereo unspecified) | i | i | i | i | ? | 24062
COc1cccc(-c2cnc3c(NC(C)=O)cc(-c4ccccc4OC)cn23)c1 | i | i | nt | nt | i | i
C=CCn1c(CSc2ccc(C)cc2)n[nH]c1=S | i | i | i | i | i | i
COc1cc(/C=N/NC(=O)c2cccnc2)ccc1OS(=O)(=O)c1ccc(F)cc1 | i | i | i | i | i | 20771
CN1C[C@@H]2[C@@H]3C(=O)N(Cc4ccccc4)C(=O)[C@@H]3[C@](Cc3ccccc3)(C1=O)N2C(=O)c1ccc(C(C)(C)C)cc1 | i | i | i | i | i | i
Cn1c(SCC(=O)NNC(=O)Cc2ccccc2)nc2ccccc2c1=O | i | i | i | i | i | i
COCCNC(=O)C(c1ccco1)N(Cc1ccc(OC)cc1)C(=O)Cn1nnc2ccccc21 (stereo unspecified) | 38.9 | i | i | i | i | i
COc1ccc(OCC(=O)Nc2c(C)ccc3nsnc23)cc1 | i | i | i | i | i | ?
Cc1ccc(OCCn2cc(/C(N)=N/O)c3ccccc32)cc1C | i | i | i | i | i | 17016
O=C(Nc1ccccc1-c1nnc(SCc2ccc(Cl)cc2)o1)c1ccccc1 | i | i | i | i | i | 22262
Cc1ccc(/C=N/Nc2ccc3c(C(F)(F)F)cc(C(F)(F)F)nc3n2)cc1 | i | i | i | 285 | i | i
COc1ccc(C(=O)Nn2c(SCC(=O)NC3CCCC3)nc3ccccc3c2=O)cc1 | i | i | i | i | i | 21985
Cc1ccc2nc(SC(C(=O)c3ccccc3)c3ccccc3)nc(C)c2c1 (stereo unspecified) | i | i | i | i | i | i
Cn1c(N/N=C/c2cc3ccccc3nc2Cl)nc2ccccc21 | i | i | i | 206.8 | i | i
CC1CCN(S(=O)(=O)c2ccc(NC(=O)Cn3nnc(-c4ccccc4)n3)cc2)CC1 | i | i | i | i | i | 19646
OC(C#CCN1CCCCC1)c1ccccc1 (stereo unspecified) | i | i | i | i | i | i
Cc1ccc2nc(NC(=O)CCNS(=O)(=O)c3ccc(Br)s3)sc2c1 | i | i | i | i | i | 23058
SMILES | BoNT-F LC inh | Anthrax LF prot | PfHsp40 yeast | MazEF act | BoNT-A LC inh2 | Bead autofluor
CC(C)Cc1nc(SCc2cccnc2)c2c(=O)n(C)c(=O)n(C)c2n1 | i | i | 32.9 | i | i | i
Cc1ccc(-c2noc(C3CCCN(S(=O)(=O)c4ccc5ccccc5c4)C3)n2)o1 (stereo unspecified) | i | i | i | i | i | i
COc1ccccc1/C=C1\SC(=S)N(Nc2nc(C)cc(C)n2)C1=O | i | i | i | i | i | 24819
CCCNC(=O)C(=O)N/N=C/c1cccs1 | i | i | i | i | i | i
Cc1cccc(C(=O)Nc2cccc3cccnc23)c1 | i | i | i | i | i | i
CC(C)N(C)C1CCN(C(=O)Nc2ccc(Cl)cc2)CC1 | i | i | i | i | i | 23132
CC(C)(C)OC(=O)N1CCC(c2c(C(=O)NC3CC3)cnn2-c2ccccc2)CC1 | i | i | i | i | i | i
COc1ccc(CNC(=O)/C=C/c2cc([N+](=O)[O-])ccc2OC(F)F)cc1 | i | i | i | i | ? | 16762
COc1cccc2sc(N(CCCN(C)C)C(=O)c3ccc(S(=O)(=O)N4CCc5ccccc5C4)cc3)nc12 | i | i | i | i | i | i

High-throughput results from PubChem BioAssay.
